Assay results reported in the supplement of paper PMC10646978.
± gives the standard deviation.

Columns and labels:
Settings in all cases: modulator concentration 10 µM
[1] = test system: RAW-Dual (murine macrophage reporter line); assay: NF-kB reporter (SEAP) activity fold change vs agonist alone; higher = enhanced NF-kB activity
In short: (§1)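 RAW-Dual murine macrophage reporter cells were plated at 50 000 per well in 384-well plates, pin-transferred compound to 10 μM final, and pre-incubated for 1 hour at 37 °C before a PRR agonist was added and the cells incubated overnight. NF-κB activity was read from supernatant SEAP with QUANTI-Blue at 620 nm absorbance, and IRF activity from Lucia luciferase with QUANTI-Luc by luminescence. Each signal was expressed as fold change by dividing by the mean agonist-only control on the same plate. Two replicate plates were averaged, with errors obtained by propagation.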

[2] = test system: RAW-Dual (murine macrophage reporter line); assay: IRF reporter (Lucia luciferase) activity fold change vs agonist alone; higher = enhanced IRF activity
In short: as §1

[3] = test system: RAW-Dual (murine macrophage reporter line); assay: viability score (confluency relative to resting cells, overnight) (fraction); higher = more viable, active = viable (0.7 or more)
In short: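 RAW-Dual macrophages in 384-well plates were exposed overnight to compound at 10 μM final. Confluency was imaged with IncuCyte, and two confluency masks were generated with IncuCyte software over all imaged wells. The viability score is confluency expressed relative to resting cells. Compounds were called viable if both masks exceeded 70% of resting cells.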

[4] = agonist: CpG ODN 1826 0.5 ug/mL

| Compound | NF-kB reporter [1, 4] | NF-kB reporter ([1]; agonist: LPS 0.1 ug/mL) | NF-kB reporter ([1]; agonist: MPLA […]) | IRF reporter ([2]; agonist: 3'3'-cGAMP 10 ug/mL) | IRF reporter ([2]; agonist: LPS 0.1 ug/mL) | IRF reporter ([2]; agonist: MPLA […]) | viability score [3] |
| --- | --- | --- | --- | --- | --- | --- | --- |
| CCN(CC)CC(=O)Nc1c(C)cccc1C.Cl | 1.03 ± 0.079 | 0.968 ± 0.063 | 1.03 ± 0.051 | 0.89 ± 0.075 | 0.927 ± 0.039 | 0.865 ± 0.11 | 0.997 (active) |
| O=C(c1cc2nc(-c3ccccc3)cc(-c3ccccc3)n2n1)N1CCCCCC1 | 0.999 ± 0.081 | 1.16 ± 0.077 | 0.976 ± 0.065 | 0.965 ± 0.035 | 1.37 ± 0.19 | 1.12 ± 0.078 | 1.02 (active) |
| Cn1nc(-c2ccc(F)cc2)cc1C(=O)NCC1(CO)CC1 | 0.865 ± 0.037 | 1.04 ± 0.1 | 1.03 ± 0.056 | 1.03 ± 0.049 | 1.09 ± 0.32 | 1.23 ± 0.33 | 1.02 (active) |
| O=c1cc(O)c(Cl)c[nH]1 | 0.953 ± 0.11 | 0.952 ± 0.15 | 1 ± 0.052 | 1.01 ± 0.12 | 0.925 ± 0.033 | 0.839 ± 0.13 | 0.996 (active) |
| O=S(=O)(Cc1cccc(Cl)c1)N1C2CCC1CC(Oc1cccnc1)C2 (stereo unspecified) | 1.07 ± 0.064 | 1.13 ± 0.1 | 1.08 ± 0.039 | 0.96 ± 0.064 | 1.12 ± 0.063 | 1.2 ± 0.12 | 1 (active) |
| O=C(Nc1nccs1)c1ccc2c(c1)C(=O)N(C1CCCCC1)C2=O | 1.09 ± 0.086 | 1.05 ± 0.096 | 0.878 ± 0.052 | 0.979 ± 0.032 | 1.57 ± 0.22 | 1.21 ± 0.21 | 1 (active) |
| CC(C)c1ccccc1NS(=O)(=O)c1ccccc1 | 0.866 ± 0.072 | 0.766 ± 0.039 | 1.05 ± 0.11 | 1.08 ± 0.066 | 1.4 ± 0.089 | 1.53 ± 0.16 | 0.857 (active) |
| CC(=O)O.NCc1ccc(S(N)(=O)=O)cc1 | 1 ± 0.1 | 1.01 ± 0.052 | 0.992 ± 0.058 | 0.914 ± 0.065 | 0.96 ± 0.12 | 1.02 ± 0.092 | 1.01 (active) |
| Cc1ccc(-c2cc(-c3ccccc3)nc(NN=Cc3ccc(F)cc3)n2)cc1 | 0.961 ± 0.17 | 1.23 ± 0.1 | 0.988 ± 0.13 | 1.02 ± 0.051 | 1.15 ± 0.11 | 1.48 ± 0.27 | 0.959 (active) |
| O=C(Cn1ncccc1=O)N1Cc2cnc(N3CCOCC3)nc2C1 | 0.942 ± 0.082 | 1.1 ± 0.1 | 0.938 ± 0.042 | 0.956 ± 0.058 | 1.16 ± 0.21 | 1.09 ± 0.31 | 0.998 (active) |
| C#CCOC(=O)CCCC(=O)Nc1ccc([N+](=O)[O-])cc1Cl | 0.957 ± 0.066 | 1.01 ± 0.067 | 0.975 ± 0.062 | 1.01 ± 0.036 | 1.59 ± 0.11 | 1.3 ± 0.21 | 0.999 (active) |
| COc1ccc(Br)cc1S(=O)(=O)NCc1ccccc1 | 1.23 ± 0.3 | 0.932 ± 0.054 | 1.06 ± 0.11 | 1.18 ± 0.046 | 1.19 ± 0.13 | 1.21 ± 0.16 | 0.928 (active) |
| O=C(NC1CCOCC1)N1CCOC(c2cc(Cl)cc(Cl)c2)C1 (stereo unspecified) | 0.83 ± 0.036 | 1.05 ± 0.083 | 1.09 ± 0.06 | 0.971 ± 0.045 | 1.35 ± 0.27 | 1.54 ± 0.52 | 0.968 (active) |
